In PubChem BioAssay AID1159580 (chemical genetic matrix, 2015):
In all, about 5,500 compounds went through this assay and about 2,000 (36%) were called active. Not shown: some 18% with an inconclusive outcome. Some of the results follow. A number with no mark means an inactive call. No stated cut-off is given here; in the data, active means normalized growth mostly below about 0.91 (no sharp cut-off); inconclusive means no clear call, values can overlap the other calls; inactive means mostly above about 0.92.

Assay: chemical genetic growth profiling, strain panel (AID 1159580);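 further: tested at 20 µM; growth read once vehicle control cultures reached saturation at 30 °C; 1 = growth at the plate median or of vehicle wells; lower values mean less growth of the strain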
Settings: S. cerevisiae deletion strains, growth OD
[1] = locus YDL101C, strain DUN1, active compounds read low
[2] = locus YHR030C, strain SLT2, active compounds read low
[3] = locus YGR078C, strain PAC10, active compounds read low
[4] = locus YJR075W, strain HOC1, active compounds read low
[5] = locus YNL128W, strain TEP1, active compounds read low
[6] = locus YNL153C, strain GIM3, active compounds read low
[7] = locus YNL322C, strain KRE1, active compounds read low
[8] = locus YPL055C, strain LGE1, active compounds read low

## CC(=O)c1ccccc1C(=O)c1ccc(C(C)(C)C)cc1
Locus YAR019C, strain CDC15, active compounds read low
  normalized growth: 0.961
Locus YBL105C, strain PKC1, active compounds read low
  normalized growth: 0.961
Locus YBR135W, strain CKS1, active compounds read low
  normalized growth: 0.957
Locus YBR136W, strain MEC1, active compounds read low
  normalized growth: 0.96
Locus YBR160W, strain CDC28, active compounds read low
  normalized growth: 0.959
Locus YDL017W, strain CDC7, active compounds read low
  normalized growth: 0.956
Locus YDL028C, strain MPS1, active compounds read low
  normalized growth: 0.961
[1]
  normalized growth: 0.95
Locus YDL108W, strain KIN28, active compounds read low
  normalized growth: 0.964
Locus YDL132W, strain cdc53, active compounds read low
  normalized growth: 0.958
Locus YDL214C, strain PRR2, active compounds read low
  normalized growth: 0.969
Locus YDR052C, strain DBF4, active compounds read low
  normalized growth: 0.964
Locus YDR054C, strain cdc34, active compounds read low
  normalized growth: 0.957
Locus YDR226W, strain ADK1, active compounds read low
  normalized growth: 0.96
Locus YDR477W, strain SNF1, active compounds read low
  normalized growth: 0.969
Locus YER123W, strain YCK3, active compounds read low
  normalized growth: 0.982
Locus YER133W, strain GLC7, active compounds read low
  normalized growth: 0.953
Locus YFL009W, strain cdc4, active compounds read low
  normalized growth: 0.953
Locus YFL029C, strain CAK1, active compounds read low
  normalized growth: 0.953
Locus YFR003C, strain YPI1, active compounds read low
  normalized growth: 0.961
Locus YFR019W, strain FAB1, active compounds read low
  normalized growth: 0.981
Locus YFR028C, strain CDC14, active compounds read low
  normalized growth: 0.965
Locus YGR040W, strain KSS1, active compounds read low
  normalized growth: 0.967
Locus YGR052W, strain FMP48, active compounds read low
  normalized growth: 0.992
Locus YGR092W, strain DBF2, active compounds read low
  normalized growth: 0.954
[2]
  normalized growth: 0.855
Locus YHR079C, strain IRE1, active compounds read low
  normalized growth: 0.918
Locus YHR082C, strain KSP1, active compounds read low
  normalized growth: 1.07
Locus YHR205W, strain SCH9, active compounds read low
  normalized growth: 1
Locus YIL147C, strain SLN1, active compounds read low
  normalized growth: 0.961
Locus YJL095W, strain BCK1, active compounds read low
  normalized growth: 0.999
Locus YJL128C, strain PBS2, active compounds read low
  normalized growth: 0.918
Locus YJL157C, strain FAR1, active compounds read low
  normalized growth: 0.984
Locus YJR016C, strain ILV3, active compounds read low
  normalized growth: 0.969
Locus YJR066W, strain TOR1 (second series), active compounds read low
  normalized growth: 0.989
Locus YJR066W, strain TOR1, active compounds read low
  normalized growth: 1.04
Locus YKL048C, strain ELM1, active compounds read low
  normalized growth: 0.939
Locus YKL067W, strain YNK1, active compounds read low
  normalized growth: 0.967
Locus YKL101W, strain HSL1, active compounds read low
  normalized growth: 0.976
Locus YKL193C, strain SDS22, active compounds read low
  normalized growth: 0.961
Locus YKL203C, strain TOR2, active compounds read low
  normalized growth: 0.989
Locus YLR113W, strain HOG1, active compounds read low
  normalized growth: 0.761 (active)
Locus YLR133W, strain CKI1, active compounds read low
  normalized growth: 0.986
Locus YLR403W, strain SFP1, active compounds read low
  normalized growth: 0.985
Locus YML070W, strain DAK1, active compounds read low
  normalized growth: 0.953
Locus YMR001C, strain CDC5, active compounds read low
  normalized growth: 0.959
Locus YMR205C, strain PFK2 (second series), active compounds read low
  normalized growth: 0.981
Locus YMR277W, strain FCP1, active compounds read low
  normalized growth: 0.963
Locus YNL006W, strain LST8, active compounds read low
  normalized growth: 0.954
Locus YNL020C, strain ARK1, active compounds read low
  normalized growth: 0.99
Locus YNL161W, strain CBK1, active compounds read low
  normalized growth: 0.959
Locus YNL183C, strain NPR1, active compounds read low
  normalized growth: 1
Locus YNL207W, strain RIO2, active compounds read low
  normalized growth: 0.958
Locus YNL222W, strain SSU72, active compounds read low
  normalized growth: 0.966
Locus YNL307C, strain MCK1 (second series), active compounds read low
  normalized growth: 0.975
Locus YOL078W, strain AVO1, active compounds read low
  normalized growth: 0.967
Locus YOL136C, strain PFK27, active compounds read low
  normalized growth: 0.98
Locus YOR061W, strain CKA2, active compounds read low
  normalized growth: 0.975
Locus YOR119C, strain RIO1, active compounds read low
  normalized growth: 1.02
Locus YOR231W, strain MKK1, active compounds read low
  normalized growth: 0.949
Locus YOR329C, strain SCD5, active compounds read low
  normalized growth: 0.961
Locus YPL031C, strain PHO85, active compounds read low
  normalized growth: 0.961
Locus YPL153C, strain RAD53, active compounds read low
  normalized growth: 0.953
Locus YPL204W, strain HRR25, active compounds read low
  normalized growth: 0.96
Locus YPL209C, strain IPL1, active compounds read low
  normalized growth: 0.959
Locus YPL256C, strain CLN2, active compounds read low
  normalized growth: 0.85 (active)
Locus YPR025C, strain CCL1, active compounds read low
  normalized growth: 0.96
Locus YPR106W, strain ISR1, active compounds read low
  normalized growth: 0.969
Locus YPR111W, strain DBF20, active compounds read low
  normalized growth: 0.946
Strain NNK1, active compounds read low
  normalized growth: 0.96
Strain TSCII, active compounds read low
  normalized growth: 0.955

## CN(C)C(=O)N=NC(=O)N(C)C
Locus YAL040C, strain CLN3, active compounds read low
  normalized growth: 0.985
Locus YCL061C, strain MRC1 (second series), active compounds read low
  normalized growth: 0.994
Locus YDR363W, strain ESC2, active compounds read low
  normalized growth: 1.04
Locus YER002W, strain NOP16, active compounds read low
  normalized growth: 1.03
[3]
  normalized growth: 0.99
[4]
  normalized growth: 1.02
[5]
  normalized growth: 0.983
[6]
  normalized growth: 0.968
Locus YNL175C, strain NOP13, active compounds read low
  normalized growth: 0.996
Locus YNL197C, strain WHI3, active compounds read low
  normalized growth: 0.984
Locus YNL224C, strain SQS1, active compounds read low
  normalized growth: 1.01
[7]
  normalized growth: 1.02
Locus YOR083W, strain WHI5 (second series), active compounds read low
  normalized growth: 0.968
[8]
  normalized growth: 1.06

## O=C1CC2(CCCC2)C(=O)N1CCNc1nccc(C(F)(F)F)n1
Locus YAL013W, strain DEP1, active compounds read low
  normalized growth: 1.01
Locus YBR229C, strain ROT2, active compounds read low
  normalized growth: 0.991
Locus YCL061C, strain MRC1, active compounds read low
  normalized growth: 0.977
[1]
  normalized growth: 0.985
Locus YDR150W, strain NUM1, active compounds read low
  normalized growth: 1.05
Locus YEL061C, strain CIN8, active compounds read low
  normalized growth: 1.01
[3]
  normalized growth: 0.982
[2]
  normalized growth: 0.994
Locus YHR087W, strain rtc3, active compounds read low
  normalized growth: 1.03
Locus YJL187C, strain SWE1, active compounds read low
  normalized growth: 0.995
Locus YJR043C, strain POL32, active compounds read low
  normalized growth: 0.999
[4]
  normalized growth: 0.97
Locus YKL190W, strain CNB1, active compounds read low
  normalized growth: 0.984
Locus YLR039C, strain RIC1, active compounds read low
  normalized growth: 0.935
Locus YLR058C, strain SHM2 (second series), active compounds read low
  normalized growth: 0.975
Locus YLR085C, strain ARP6, active compounds read low
  normalized growth: 0.999
Locus YLR262C, strain YPT6, active compounds read low
  normalized growth: 0.972
Locus YML094W, strain GIM5, active compounds read low
  normalized growth: 1
Locus YMR219W, strain ESC1, active compounds read low
  normalized growth: 0.997
Locus YMR263W, strain SAP30, active compounds read low
  normalized growth: 1.01
[5]
  normalized growth: 0.989
[6]
  normalized growth: 1.01
Locus YNL298W, strain CLA4 (second series), active compounds read low
  normalized growth: 0.964
[7]
  normalized growth: 0.993
Locus YNR030W, strain Alg12, active compounds read low
  normalized growth: 0.986
[8]
  normalized growth: 1.03
Locus YPL241C, strain CIN2, active compounds read low
  normalized growth: 1
Locus YPR135W, strain CTF4, active compounds read low
  normalized growth: 0.941
